# Screening results as filed in PubChem BioAssay.
# Cycloheximide cs – Cycloheximide Counterscreen for Small Molecule Inhibitors of Shiga Toxin; AID 2314, 2010; max response, %; cell reporter, cycloheximide protein synthesis inhibition counterscreen; 300,000 compounds, 12% hits; in the data active means max response mostly above about 13%, no sharp cut-off; inactive means mostly below about 14%; further: read at 38.3 µM for the half of the compounds with a filed dose; 0% is about no effect
# Marburg entry inh – qHTS for inhibitors of binding or entry into cells for Marburg Virus | AID 540276, 2011 | Potency, µM (doses to about 37.8 µM), inactives show at the top dose activity change, negative = inhibition, hits mostly inhibitors | Marburg virus pseudotyped entry inhibition, cell reporter | 300,000 compounds, 1.8% hits; calls by dose curve; tested in HEK293 cells; further: potency means the concentration at half of the fitted maximal effect; on the % scale 0 is the no-effect control and ±100 the full control effect
# AMA1 RON2 block – qHTS for Inhibitors of AMA1-RON; Towards Development of Antimalarial Drug Lead: Primary Screen; Potency, µM (top dose mostly 58.2 µM), without a hit: top-dose activity change, negative = inhibition, actives largely listed as inhibitors; 360,000 compounds, 0.2% hits; AlphaScreen AMA1-biotinylated RON2 peptide binding; Plasmodium falciparum AMA1 (3D7) - RON2 peptide interaction; active means well fitted inhibition curve with a large enough effect; inconclusive means small, poorly fitted or top-dose-only effect; inactive means no such curve, though single readings can be large or run the other way;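 further: potency means the concentration at half of the fitted maximal effect; 0% = vehicle wells and -100% = peptide control; nearly all actives have a fitted effect of over 45% in size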
#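 AMA1 (3D7) with his tag at 25 nM final met compounds first, then biotinylated RON2 peptide at 25 nM; detection used donor plus acceptor beads, 10 µg/mL apiece, read by AlphaScreen after 30 min at room temperature.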
# Shiga inhibitor – A qHTS for Small Molecule Inhibitors of Shiga Toxin; Vero cells, Shiga toxin protein synthesis inhibition reporter; inhibition, % at 38.7 µM; 290,000 compounds, 9.2% hits; in the data active means inhibition mostly above about 28%, no sharp cut-off; inactive means mostly below about 43%; further: 0% is about no effect
# LASV entry inh – qHTS for Inhibitors of binding or entry into cells for Lassa Virus; Lassa virus pseudotype entry inhibition, cell reporter; Potency, µM (titrated, usually from 37.9 µM), for the others: at the highest dose activity change, negative = inhibition, most hits filed as inhibitors; 300,000 compounds, 1.2% hits; AID 540256, 2011; calls by dose curve; tested in HEK293 cells; further: potency means the concentration at half of the fitted maximal effect; on the % scale 0 is the no-effect control and ±100 the full control effect; nearly all actives have a fitted effect of over 50% in size
# The depositor's hits bear a star; u = inconclusive; x = not tested or not shown; [ ] = another dose, or the depositor's remark. Only a selection was taken, and hits are over-represented in it overall.
SMILES,Cycloheximide cs,Marburg entry inh,AMA1 RON2 block,Shiga inhibitor,LASV entry inh
CC1CCN(S(=O)(=O)c2ccc(C(=O)N3CCCC(C(F)(F)F)C3)cc2)CC1 (stereo not given),x,-21%[46.1 µM],-1%,x,-7%
COc1ccc(OCC(=O)OCC(=O)NC2CCCC2)cc1,x,9%,-1%,x,2%
O=C(CSc1nc2ccccc2c(=O)n1NC(=O)Cc1ccccc1)NCc1ccccc1,14,-23%,-15%,-7,-10%
O=C(NCc1ccccc1Cl)c1ccc(-n2cnc3cccnc32)cc1,x,x,x,x,7%[46.1 µM]
C=CCOc1c(OC)cc(/C=N/Nc2cccc(C(=O)O)c2)c(Br)c1Br,50*,u,-5%,187*,0%
CCc1ccc(OCc2cccc(C(=O)N/N=C\c3cnn(C)c3C)c2)cc1,15,u,19%,53*,u
CCC1CCCCN1CCCNC(=O)c1ccc2nc(N3CCC(C)CC3)sc2c1 (stereo not given),29*,x,-3%,90*,x
COc1ccccc1N1CCN(c2nc3ccccc3n3cnnc23)CC1,x,0%[46.1 µM],x,x,x
CC(C)=CC(=O)Nc1nnc(C(C)C)s1,46*,u,-13%,53,u
COc1cc(C2=NOC(C(=O)Nc3ccc4c(c3)OCO4)C2)cc(OC)c1OC (stereo not given),18*,x,42%,25,x
CCCN(CC(=O)Nc1ccccc1C)C(=O)c1ccc(N2CCCC2)c([N+](=O)[O-])c1,x,-13%,-4%,x,u
Cc1ccc(/C=C/c2nc3ccccc3[nH]2)cc1,x,x,x,x,2.2µM*
O=C(COC(=O)COc1ccccc1)Nc1ccc(Br)cc1F,x,-4%,20%,x,u
COc1ccc(C(=O)Nc2ccc3c(c2)CCCN3C(=O)c2cccs2)c(OC)c1,12,x,-6%,-1,u
O=C(N/N=C/C=C\c1ccco1)c1cccs1,29*,u,56%,82*,-10%[46.1 µM]
Cc1ccc(-c2nc3sc4c(c3c(=O)n2N)CC(C)(C)OC4)cc1,12,-2%,-19%,15,2%
Cc1ccc(N(CC(=O)Nc2ccc(Cl)cc2)S(=O)(=O)c2cccc3nonc23)cc1,x,-6%[46.1 µM],x,x,-12%[46.1 µM]
O=C1C(c2ccccc2)=[N+]([O-])c2ccccc21,x,x,13µM*,x,x
Cc1cc(/C(N)=N/OC(=O)c2ccc(Cl)cc2)no1,35*,u,-4%,61*,u
COCCNC(=O)CCn1c(=O)c2cc(OC)c(OC)cc2n(CC(=O)Nc2ccc(F)c(Cl)c2)c1=O,x,14%[46.1 µM],x,x,23%[46.1 µM]
COc1ccc2nc(NC(=O)Nc3cccc4ccccc34)sc2c1,23,-10%,9%,56,-13%
CCCN1CNC(=S)N(CC2CCCO2)C1 (stereo not given),-2,u,20%,-2,1%
Cc1ccc(S(=O)(=O)NC2=NCN(CC(=O)O)CN2)cc1,-3,u,8%,-8,25%[46.1 µM]
COc1cccc(C(=O)Nc2ccc(N(C)C)cc2)c1OC,39*,-8%[46.1 µM],1%,124*,14%
O=C1CCCC=C1[C@@H](O)CCOCc1ccccc1,x,7%[14.2 µM],x,x,x
SMILES,Cycloheximide cs,Marburg entry inh,AMA1 RON2 block,Shiga inhibitor,LASV entry inh
O=C(CCn1c(=O)c2cccn2c2cccnc21)NCc1cccc(Br)c1,x,x,x,x,-4%[46.1 µM]
COc1ccc(SC[C@H](Cc2ccccc2)N2CC[C@@H](C(C)(C)C)CCC2=O)cc1,x,x,-9%,x,x
Cn1c(-c2ccccc2)cnc1NCc1cc(Cl)ccc1O,17*,u,-29%,18,-1%
Cc1ccc(C(=O)Nc2nnc(-c3ccco3)o2)cc1,44*,u,25%,18,u
O=C(CSc1n[nH]c(=O)n1-c1cccnc1)Nc1ccccc1,-2,x,8%,33,x
CC(=O)Nc1nc2c(C)cc(NC(=O)C3CCCCC3)cc2s1,32*,8%[46.1 µM],-9%,74*,u
Cc1ccc2nc(-c3cccc(NC(=O)CSc4ccc(Cl)cc4)c3)oc2c1,x,u,x,x,-1%[46.1 µM]
Cc1cc(Br)ccc1NC(=O)c1cc2c(=O)n(C)c3cc(Cl)ccc3c2s1,x,-11%[46.1 µM],x,x,17%[46.1 µM]
CN(Cc1ccccc1)C(=O)Cn1ncc2c3ccccc3n(Cc3cccc(Cl)c3)c2c1=O,x,-4%[46.1 µM],x,x,13%[46.1 µM]
CCOC(=O)NC(C(Cl)(Cl)Cl)S(=O)(=O)c1ccccc1 (stereo not given),18*,u,8%,50*,u
COc1ccc(/C(O)=C/C(=O)C(=O)NNC(=O)C(O)(c2ccccc2)c2ccccc2)cc1,6,u,30%,-8,3%
C/C(Cl)=C/CSc1nn2c(=O)c3ccccc3nc2s1,41*,5%,0%,62*,5%
CS(=O)(=O)N1CCN(c2nc3ccc(Cl)cc3s2)CC1,7,16%[46.1 µM],13%,47,u
CCOc1ccc(Nc2cc(C)nc3nc(Cc4ccc(Cl)cc4)nn23)cc1,x,17%[46.1 µM],x,x,u
Cc1ccccc1Oc1ccc(Oc2ccccc2C)nn1,31*,18%,-5%,116*,19%
CC1N(C)c2cc(NC(=O)c3ccco3)c(P(=O)(Nc3ccc([N+](=O)[O-])cc3)N3CCOCC3)cc2C1(C)C (stereo not given),24,u,-12%,56*,u
COc1cc(OC)cc(C(=O)Nc2cc(-c3nc4cccnc4s3)ccc2C)c1,x,x,x,x,3%[46.1 µM]
S=C(NCCc1ccccn1)Nc1ccc(Cl)cc1Cl,14*,10%[46.1 µM],15%,42,-1%
COc1cc(NC(=O)c2cc([N+](=O)[O-])ccc2NC(=O)CNCc2ccccn2)cc(OC)c1,-7,-18%[46.1 µM],18%,-7,11µM*
Cc1cc(C(=O)COc2cccnc2[N+](=O)[O-])c(C)n1-c1ccccc1,59*,u,19%,56*,4.6µM*
Cc1ccccc1NC(=S)NC(=O)CCc1ccccc1,17*,2%,20%,18,-7%
Oc1ccc(CCNc2ncnc3ccc(Cl)cc23)cc1,0,x,-11%,6,x
Cc1sc2ncn(/N=C/c3ccco3)c(=O)c2c1C,39*,u,-2%,54*,u
Cn1ncc([N+](=O)[O-])c1C(=O)Nc1ccc(C2CCCCC2)cc1,26*,u,-6%,59,8%[46.1 µM]
O=C(Nc1nc2c(s1)C(=O)CCC2)c1ccccc1,43*,u,12%,48,u
SMILES,Cycloheximide cs,Marburg entry inh,AMA1 RON2 block,Shiga inhibitor,LASV entry inh
O=C(Nc1cc2c(cc1Br)OCCCO2)c1ccccc1,78*,u,-8%,123*,1%
CC(C)(C)c1ccc(/C=C/C(=O)Nc2nncs2)cc1,63*,u,-1%[11.6 µM],56*,u
Cc1ccc(-c2cn3c(n2)sc2cc(C(=O)NCCC4=CCCCC4)ccc23)c(C)c1,x,x,x,x,6%[46.1 µM]
CCn1cc(C(=O)NCCCN2CCCC(C)C2)c(=O)c2cc(S(=O)(=O)N(C)C3CCCCC3)ccc21 (stereo not given),-5,4%[46.1 µM],2%,-9,25%[46.1 µM]
O=C(NC(CC(=O)N1CCN(c2ccccc2O)CC1)c1ccccc1)c1ccccc1Cl (stereo not given),x,u,32%,x,8%
CCC(=O)N1CCc2cc(CNS(=O)(=O)c3cc(Cl)ccc3OC)ccc21,x,x,x,x,-2%[46.1 µM]
